# AMA1 RON2 block = inhibitors of Plasmodium falciparum AMA1-RON2 interaction | Potency, µM (doses to about 58.2 µM), usual class: inhibitors | 360,000 compounds, 0.2% hits | AID 720542 | AlphaScreen AMA1-biotinylated RON2 peptide binding; note: nearly all actives have a fitted effect of over 45% in size
#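 AMA1 (3D7) with his tag at 25 nM final met compounds first, then biotinylated RON2 peptide at 25 nM; detection used donor plus acceptor beads, 10 µg/mL apiece, read by AlphaScreen after 30 min at room temperature.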
# Pf growth 96h = P. falciparum growth inhibition at 96 hours; Potency, µM (top dose mostly 28.7 µM), usual class: inhibitors; P. falciparum luciferase reporter growth, 96 h; AID 504834; 320,000 compounds, 6.9% hits
#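 Infected RBCs, 2% Hct / 0.05% parasitemia final; luciferase-reporter P. falciparum; cpd 96 h, 37 C, 5% CO2; luciferase detection reagent; luminescence.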
# Cycloheximide cs = affects cycloheximide protein synthesis inhibition readout, counter-screen; cell reporter, cycloheximide protein synthesis inhibition counterscreen; max response, %; 300,000 compounds, 12% hits; AID 2314; in the data active = max response mostly above about 13%, no sharp cut-off; inactive = mostly below about 14%; note: read at 38.3 µM for the half of the compounds with a filed dose
# Pf growth 48h = P. falciparum growth inhibition at 48 hours (one generation); Potency, µM (titrated, usually from 28.7 µM), hits mostly inhibitors; 310,000 compounds, 5.9% hits; P. falciparum luciferase growth in erythrocytes, 48 h
#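 Here the parasites carry a stable luciferase gene and grow inside erythrocytes in Albumax-based RPMI medium with compound for one erythrocytic cycle. Activity is scored as loss of luminescent signal.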
# Shiga toxin inh = Shiga toxin inhibition | Vero cells, Shiga toxin protein synthesis inhibition reporter | inhibition, % at 38.7 µM | 290,000 compounds, 9.2% hits; in the data active = inhibition mostly above about 28%, no sharp cut-off; inactive = mostly below about 43%
# SARS PLP yeast = blocks SARS-CoV papain-like protease in a yeast assay; S. cerevisiae expressing SARS-CoV PLpro, growth rescue; Potency, µM (doses to about 32.9 µM), usual class: activators; 330,000 compounds, 0.19% hits; AID 485353; calls by dose curve; note: nearly all actives have a fitted effect of over 55% in size
# Numbers stand for hits; . = inactive; ? = inconclusive; / = no result given; [ ] = remark or other dose. This is a sample that favours compounds with a hit; in the whole collection about 19% have one here. Unless noted, calls come from the whole dose curve; as a rule, active = well fitted curve in the direction sought with a large enough effect; inconclusive = small, poorly fitted or top-dose-only effect, or another doubt; inactive = no such curve, though single readings can be large; an effect the other way counts as inactive or inconclusive.
SMILES,AMA1 RON2 block,Pf growth 96h,Cycloheximide cs,Pf growth 48h,Shiga toxin inh,SARS PLP yeast
CC(Cc1ccccc1)NC(=O)CSc1nc2nc3c(cc2c(=O)n1-c1ccccc1)COC(C)(C)C3 (stereo unspecified),.,?,.,?,.,.
COc1ccccc1NS(=O)(=O)c1cc(NC(=O)c2ccncc2)ccc1N1CCCC1,.,?,.,?,.,.
Cc1cc(C)n(Cc2ccc(NC(=O)c3ccc(COc4ccccc4Br)cc3)cc2)n1,.,?,.,?,.,.
Nc1c(C(=O)NCC2CCCO2)sc2nc3c(c(-c4ccco4)c12)CC/C3=C\c1ccco1 (stereo unspecified),8.91µM,?,.,?,.,.
CCN1C(=O)C(=O)N(CC(=O)c2cc(C)n(C3CC3)c2C)C1=O,.,.,/,.,/,.
Cc1ncc(N=Nc2ccc(F)cc2)c(-c2ccc(Cl)cc2)n1,.,.,.,?,.,.
CNc1c(NS(=O)(=O)c2ccc(Cl)s2)c(=O)oc2ccccc12,.,.,.,.,.,.
Cc1cc(OCC(=O)C(C)(C)C)c2c(-c3ccccc3)cc(=O)oc2c1,.,.,.,.[0.00184 µM],.,.
C(=N\n1cnnc1)/c1ccc(OCc2cccc3ccccc23)cc1,.,.,20.4,/,.,.
O=C(OCc1ccc(F)cc1)c1cc2ccccc2cc1O,.,?,8.6,.,.,.
COc1ccc([C@]23Cc4cc(OC)c(OC)cc4C(O2)C2=C(CC4(CCCCC4)OC2=O)O3)cc1,/,?,.,?,.,.[6.58 µM]
COc1ccc(S(=O)(=O)NC(C)C(=O)N2CCCC2)cc1C (stereo unspecified),.,?,.,.,.,.
Cn1c(=O)c2c(nc(SC3C(=O)CC(C)(C)CC3=O)n2C)n(C)c1=O,.,11.7µM,.,.,.,.
COc1ccc(-c2ccc([C@H]3[C@@H]4C=CCC[C@@]4(C)C(=O)N3Cc3ccccc3)c(F)c2)cc1,.,?,.,?,.,.
Cc1cccc(C)c1NC(=O)C1CCCCN1C (stereo unspecified),.,.,.,.,.,.
Cc1ccc(NC(=O)c2c(Cl)n(C)c3ccccc23)cc1,.,.,30,.,.,.
Cc1c(C(=O)NNC(=O)c2ccccc2O)oc2ccccc12,.,/,/,/,/,/
CCCCNC(=O)CSc1nc2ccc(Nc3nc(N4CCOCC4)nc(N4CCOCC4)n3)cc2s1,.,8.3µM,.,?,.,.
COCCn1c(SCC(=O)Nc2ncc(C)s2)nc2sc3c(c2c1=O)CCC3,/,.,25,?,.,.
Cc1ccc(OCCCn2cc(C#N)c3ccccc32)cc1,.,.,24.3,.,67.8,.
CCOCCCNS(=O)(=O)c1cc(Br)cc2c1N(C(=O)C1CC1)CC2,.,.,.,?,.,.
Cc1csc(NC(=O)c2ccc3ccccc3n2)n1,.,.,42,/,98,.
Cc1cc(-c2nc3ncccc3o2)ccc1NC(=O)CC(C)C,.,4.1µM,.,.,.,.
Cc1ccc(C(=O)NNC(=O)CSc2nnc(C3CC3)n2C)cc1,.,.,.,.,.,.
O=C(CNC(=O)c1ccccc1Cl)OCC(=O)N1CCc2ccccc21,.,.,41,.,127,.
SMILES,AMA1 RON2 block,Pf growth 96h,Cycloheximide cs,Pf growth 48h,Shiga toxin inh,SARS PLP yeast
COc1ccccc1NC(=O)N(C)C[C@H]1OCc2cnnn2CCCC(=O)N([C@H](C)CO)C[C@@H]1C,.,/,/,/,/,/
Clc1ccc2nc(-c3ccc(Cl)nc3)[nH]c2c1,.,?,24,?,53,.
COc1cc(SC)ccc1C(=O)NCCOc1ccc(Cl)cc1,.,.,.,?,.,.
CS(=O)(=O)N1CCN(c2ccnc3cc(Cl)ccc23)CC1,.,?,.,.[5.75 µM],.,.
O=C(Cc1ccccc1)N/N=C/c1ccc2c(c1)OCO2,.,.,33.5,.,72.0,.
CCCC(=O)NNC(=O)c1c(O)c2ccccc2[nH]c1=O,.,.,.,.,.,.
COc1cccc(NC(=S)Nc2cccnc2)c1,.,.,.,.,.,.
COc1cc(CNCCc2ccc(F)cc2)ccc1OCc1ccc(Cl)nc1,.,?,.,/,.,.
CN(CC(=O)Nc1ccc(Cl)c(Cl)c1)C(=O)C12CC3CC(CC(C3)C1)C2,.,7.38µM,.,?,.,.
COc1cc(C=C(c2nc3ccccc3s2)c2nc3ccccc3s2)cc(OC)c1O,?,?,17,?,.,.
COc1ccc(C=O)cc1CN1C(=O)c2ccccc2C1=O,.,0.15µM,.,?,/,.
COc1ccc(C(=O)/C=C/Nc2ccc([N+](=O)[O-])cc2C)cc1OC,.,.,.,.,.,.
COCCN(C(=S)Nc1ccc(C(C)C)cc1)C(C)c1cccs1 (stereo unspecified),.,.,.,?,.,.
COc1ccc(NC(=O)CN(C)C(=O)Cc2c(C)nc3ccccc3c2C)cc1,.,?,/,?,/,.
O=C(Nc1ccc2nc(-c3ccccc3)[nH]c2c1)c1cccs1,.,?,32,/,.,.
Cc1ccc(F)c(NC(=S)Nc2cccc3ccccc23)c1,/,.,36,?,58,.
O=C(COC(=O)/C=C/c1ccc([N+](=O)[O-])cc1)NCC1CCCCC1,.[11.6 µM],/,/,/,/,.
CC(C)(Oc1ccc(Cl)cc1)C(=O)NC1CC1,.,.,/,?,/,.
COc1ccc2nc(SCC(=O)NC3CCCCC3)[nH]c2c1,.,.,.,.,.,.
C=C[C@@H]1c2ccccc2N(S(=O)(=O)c2ccc(C)cc2)[C@H](c2ccccc2)C1(C#N)C#N,.,?,/,3.7µM,/,.
O=C(O)C1OC2OC3(CCCCC3)OC2C2OC3(CCCCC3)OC12 (stereo unspecified),.,1.47µM,.,.,.,.
CCN(C(=O)COC(=O)c1cc(C)n(-c2ccc(F)cc2)c1C)C1CCS(=O)(=O)C1 (stereo unspecified),.,.,.,?,.,.
CN(C(=O)c1cc(COc2ccc(F)c(F)c2)on1)C1CCOC1 (stereo unspecified),.,.,31,.,.,.
CC1CCC(C(C)C)C(OC(=O)Cn2c(COc3ccccc3)[n+](C)c3ccccc32)C1 (stereo unspecified),.,2.3µM,.,1.7µM,.,.
Cc1ccc(NC(=O)c2ccccc2)cc1,.,.,33,.,109,.
COc1ccc(S(=O)(=O)NC(=O)C2(C)CCN2C(=O)CCc2ccc(Cl)cc2Cl)cc1 (stereo unspecified),.,/,/,/,/,/
O=C(Cn1c(=O)oc2ccccc21)Nc1ccc(Cl)cc1,.,.,.,.,/,.
CCCN(C(=O)CCl)C1=CCCCC1,.,.,.,?,.,.
